# Experimental data from PubChem BioAssay (EPA / NIEHS).
# Inconclusive results are not listed. The source made the active and inactive calls. How the source made its calls, unless noted: active means hit-call score of the fitted dose curve at least 0.9, where 1 is the maximum; inconclusive means response in the unintended direction; inactive means score below 0.9.
# Read-out: Monokine induced gamma interferon (MIG), CXCL9 (gene 4283)
# Experiment: BSK_3C_MIG: BioMAP Diversity Plus: 3C Assay for Monokine induced gamma interferon (MIG) Biomarker Activity (AID 2283021; active means hit-call score of the fitted dose curve at least 0.9, where 1 is the maximum; inactive means score below 0.9;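 on AC50: MIG protein level measured by immunoassay in the treated endothelial cultures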)
# Details: primary human endothelial cells (HUVEC); actives raise or lower the signal
# How it was run: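 ELISA measurement of MIG in human umbilical vein endothelial cells 24 h after treatment. Cytotoxicity tracked by SRB staining in parallel cultures; gain or loss of signal fitted relative to DMSO.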
SMILES,outcome,AC50
Nc1ccc(N)c([N+](=O)[O-])c1,inactive,
C=C(C)C(=O)OCCC(F)(F)C(F)(F)C(F)(F)C(F)(F)C(F)(F)C(F)(F)C(F)(F)C(F)(F)F,inactive,
O=S1(=O)CC(Cl)(Cl)C(Cl)(Cl)C1,,1340 nM (active)
C=C(F)C(=O)OC(C(F)(F)F)C(F)(F)F,inactive,
CC(C)CCCC(C)(C)O,inactive,
CC(C)Cc1ccc(C(C)C(=O)O)cc1 (stereo unspecified),inactive,
O=C(O)C(F)(F)OC(F)(F)C(F)(F)OC(F)(F)C(F)(F)C(F)(F)C(F)(F)F,inactive,
CCCCOCCOCCO,inactive,

# Target: human Vitamin D Receptor (VDR), VDR (gene 7421) (UniProt P11473)
# Experiment: ATG_VDR_TRANS: Attagene TRANS-FACTORIAL HepG2 Assay for human Vitamin D Receptor (VDR) (AID 2283022)
# Details: not given
# How it was run: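 RT-PCR/capillary electrophoresis read-out of reporter mRNA induction in transiently transfected HepG2; 24 h dosing; chimeric NR-Gal4 (TRANS format); gain-of-signal fit against DMSO baseline.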
# Chain of human Vitamin D Receptor (VDR), VDR (gene 7421) (P11473 whole entry, looked up): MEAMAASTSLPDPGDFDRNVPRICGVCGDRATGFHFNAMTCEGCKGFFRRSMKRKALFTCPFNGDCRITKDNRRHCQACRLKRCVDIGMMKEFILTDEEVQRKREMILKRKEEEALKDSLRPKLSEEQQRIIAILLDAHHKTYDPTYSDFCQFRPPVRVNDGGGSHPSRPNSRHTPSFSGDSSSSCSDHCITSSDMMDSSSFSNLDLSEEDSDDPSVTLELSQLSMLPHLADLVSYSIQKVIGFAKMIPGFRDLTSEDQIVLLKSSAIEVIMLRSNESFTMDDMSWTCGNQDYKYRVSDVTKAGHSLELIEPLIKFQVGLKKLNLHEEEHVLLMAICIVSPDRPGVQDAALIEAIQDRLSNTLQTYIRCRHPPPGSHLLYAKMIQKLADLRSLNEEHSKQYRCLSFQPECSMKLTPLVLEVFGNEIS
row,SMILES,outcome
1,CCCCCC(=O)O[C@]1(C(C)=O)CC[C@H]2[C@@H]3CCC4=CC(=O)CC[C@]4(C)[C@H]3CC[C@@]21C,inactive
2,CCCCCCOc1ccc(O)cc1,inactive
3,CCCCCCCCSCc1cc(C)c(O)c(CSCCCCCCCC)c1,inactive
4,CC1=CC[C@@H](C(C)(C)O)CC1,inactive
5,C=C1CC[C@H]2O[C@]2(C)CC[C@@H]2[C@@H]1CC2(C)C,inactive
6,CCCO,inactive
7,C=C/C(C)=C/C/C=C(\C)CCC=C(C)C,inactive
8,CC(=O)c1ccc(O)cc1,inactive
9,NS(=O)(=O)c1cc(C(=O)O)c(NCc2ccco2)cc1Cl,inactive
10,CN1CCc2cccc3c2[C@H]1Cc1ccc(O)c(O)c1-3,inactive
11,CC(C)=CC(=O)O,inactive
12,CC(=O)OC/C=C(C)/C=C/C=C(C)/C=C/C1=C(C)CCCC1(C)C,inactive
13,CCO[Si](CC)(OCC)OCC,inactive
14,CC(C)COC(=O)c1ccccc1,inactive
15,CCOC(=O)CC(C)C,inactive
16,CCCCC/C=C\C=C\C(=O)OCC,inactive
17,OC[C@@H](O)[C@H](O)[C@@H](O)[C@@H](O)CO,inactive
18,CCC(C)(CCCC(C)C)OC(C)=O (stereo unspecified),inactive
19,C=C(C)C(=O)OCCOCCOC(=O)C(=C)C,inactive
20,CC(=O)Oc1c(C)c(C)c2c(c1C)CC[C@@](C)(CCC[C@H](C)CCC[C@H](C)CCCC(C)C)O2,inactive
21,O=C1OCc2ccccc21,inactive
22,CN(C)CCC=C1c2ccccc2CCc2ccccc21,inactive
23,Cc1ccc(C(C)(C)O)cc1,inactive
24,CC(C)COC(=O)c1ccccc1O,inactive
25,CC(C)(C)c1ccc(S)cc1,inactive
26,CN(C)c1ccc(C=O)cc1,inactive
27,CCCc1ccc(N)cc1,inactive
28,CC(C)(C)C1CCC(O)CC1 (stereo unspecified),inactive
